An excerpt weighted towards active compounds, which were near 4% of everything screened.
697 NFkB inh – inhibitors of PMA/ionomycin-induced NF-kB reporter, 697 cells, primary screen, B-cell NF-kB inhibitor project, cell-based, luminescence, uHTS. 697 B-cell NF-kB luciferase reporter, 16 h. inhibition, % at 4 µM. 330,000 compounds, 0.33% hits. AID 435022, 2010; in the data active = inhibition above about 35%
Mdm2 MdmX PPI – inhibitors of human Mdm2-MdmX association, primary screen, cell-based, luminescence, split luciferase, SaOS-2, uHTS; inhibition, % at 8 µM; 330,000 compounds, 3% hits; Protein Mdm4 (Homo sapiens) + E3 ubiquitin-protein ligase Mdm2 (Homo sapiens), …; SaOS-2 split-luciferase Mdm2/MdmX complementation;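 active = inhibition of at least 50% at 8 µM in the primary screen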
Jurkat NFkB inh – inhibitors of induced NF-kB luciferase reporter, primary screen, TCR NF-kB activation inhibitor project, cell-based, luminescence, uHTS. Jurkat, PMA/ionomycin-induced NF-kB luciferase reporter. inhibition, % at 4 µM. 330,000 compounds, 0.53% hits; in the data active = inhibition above about 50%
Beta cell apopt – inhibitors of cytokine-induced beta cell apoptosis, primary screen, luminescence | INS-1E cytokine-induced death, ATP luminescence, 48 h; percent of positive-control rescue, neutral wells zero | 300,000 compounds, 0.8% hits | AID 435005, 2010 | protection from apoptosis, % (no concentration beside the values);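 active = Every replicate reaches about 75%, or at least half do and their mean reaches it too, limit read from the data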;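 note: 0% = cytokine-treated negative control wells and 100% = positive control rescue; higher means more ATP so stronger rescue from cytokine killing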
Gli-Sufu antag – Gli-Sufu pathway antagonists, primary screen, luciferase luminescence, Sufu-KO-LIGHT cells, uHTS; Sufu-KO-LIGHT fibroblasts, Gli luciferase reporter luminescence; inhibition, % at 5 µM; 340,000 compounds, 0.74% hits; AID 588413, 2011;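 active = inhibition above about 55%, limit read from the data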;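 note: 0% = DMSO-treated cells and 100% = wells with medium but no cells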
Mdm2-MdmX conf – Mdm2-MdmX complex disruptors, retested hits, confirmation, luminescence, single concentration. 10,000 compounds, 55% hits. inhibition, % at 8 µM. shares compounds with Mdm2 MdmX PPI. Mdm2-MdmX binding, luminescent assay; in the data active = inhibition above about 40%
Full FLuc ctr – full-length luciferase signal inhibition, confirmation, counter-screen for Mdm2/MdmX interaction inhibitor project, cell-based, single concentration, SaOS-2; shares compounds with Mdm2 MdmX PPI; inhibition, % at 8 µM; 6,200 compounds, 77% hits; SaOS-2 full-length luciferase counterscreen, luminescence;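 active = mean inhibition at 8 µM reaching about 37%, which flags the compound as non-specific, limit read from the data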;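 note: p53-null SaOS-2 cells with luciferase driven by a doxycycline-inducible promoter; compound on cells about two nights before reading with doxycycline added after day one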
The depositor's hits bear a star; / = no result given.

SMILES	697 NFkB inh	Mdm2 MdmX PPI	Jurkat NFkB inh	Beta cell apopt	Gli-Sufu antag	Mdm2-MdmX conf	Full FLuc ctr
Cc1cc(N/N=C/c2ccc(Cl)cc2Cl)nc(NCc2ccccc2)n1	4	71*	12	/	43	31	/
CCN1C(=NCc2cc(OC)c(OC)c(OC)c2)N[C@@H](c2ccccc2)C(C(=O)OC)=C1C	13	20	9	-6	7	/	/
O=C(OCc1c(F)cccc1Cl)c1cccc(S(=O)(=O)N2CCOCC2)c1	21	-3	-5	3	8	/	/
COc1ccc(/C(C)=N/NC2=NCCN2)cc1Cl	-7	21	30	8	8	/	/
Cc1ccc(C(=O)N2CCN(c3ncnc4c3cnn4-c3ccccc3)CC2)cc1	-49	82*	48	6	/	58*	68*
CC(C)CN(C(=O)COC(=O)/C=C/c1ccc(Cl)c(Cl)c1)c1c(N)n(Cc2ccccc2)c(=O)[nH]c1=O	-13	92*	25	/	-5	18	/
COC(=O)c1cc(S(=O)(=O)NCC2CCN(CCc3cccs3)CC2)c[nH]1	-1	-1	-12	-1	20	/	/
CC(=O)c1ccc(NC(=O)Nc2ccc3c(c2)N(C)C(=O)CS3)cc1	10	69*	-10	-6	-12	35	/
CC1Sc2ccc(S(=O)(=O)CCC(=O)NC3CCCC(C)C3C)cc2NC1=O (centres undefined)	-25	-2	4	-1	3	/	/
Cc1ccc(C)c(NC(=S)NC(NC(=O)Cc2cccc3ccccc23)C(Cl)(Cl)Cl)c1 (centres undefined)	0	99*	5	76*	6	99*	2
CCOc1ccc(C(=O)Nc2ccc(NC(=O)c3cccs3)cc2)cc1[N+](=O)[O-]	6	54*	15	-1	4	9	/
O=c1[nH]c(/C=C/c2ccc(Br)cc2)nc2c1cnn2-c1ccccc1	12	83*	5	-5	/	21	/
COc1ccc(C(=O)O/N=C(\N)c2ccc(Br)cc2)cc1	-70	96*	-75	-10	-30	36	158*
CSc1cc(-c2ccc(Cl)cc2)n(Cc2ccccc2)c(=O)c1C#N	11	98*	3	9	1	7	/
CC1=CC(C)(C)N2C(=O)C3(C(C#N)=C(N)Oc4cc(C)oc(=O)c43)c3cc(C)cc1c32 (centres undefined)	-13	-4	-4	-1	3	/	/
CCC(=O)NC(c1ccccc1Cl)c1c(O)ccc2ccccc12 (centres undefined)	17	5	-2	-8	-4	/	/
Cn1c(NCC(O)c2ccccc2)nc2c1c(=O)n(Cc1ccc(Cl)c(Cl)c1)c(=O)n2C (centres undefined)	-19	63*	-11	4	20	21	/
COC(=O)c1cc(S(=O)(=O)N2CCC(c3ccccc3)C2)c[nH]1 (centres undefined)	4	16	16	7	14	/	/
O=C(/C=C/c1ccc(Cl)c([N+](=O)[O-])c1)Nc1cccc(NC(=O)c2ccco2)c1	-3	53*	-6	1	-1	22	/
Cn1c2ccccc2c2cc([N+](=O)[O-])ccc21	9	18	1	-1	1	/	/
CCOC(=O)C(C(C)C)C(N)Cc1ccc(F)cc1 (centres undefined)	8	5	10	-1	-1	/	/
CC(=O)Nc1ccc(SCC(=O)c2cc(C)n(Cc3cccs3)c2C)cc1	-235	74*	-22	1	43	-2	/
N=c1c2c(ncn1CCCO)Oc1ccc3ccccc3c1C2c1ccccc1 (centres undefined)	10	58*	-6	111*	8	31	/
CN1CCN(CCCNC(=O)c2cc3c(=O)n(C)c4ccccc4c3s2)CC1	15	54*	-24	18	27	32	/
NC(=O)c1ccsc1NC(=O)c1ccc(S(=O)(=O)N2CCCc3ccccc32)cc1	-63	59*	0	/	7	1	/
SMILES	697 NFkB inh	Mdm2 MdmX PPI	Jurkat NFkB inh	Beta cell apopt	Gli-Sufu antag	Mdm2-MdmX conf	Full FLuc ctr
Cc1ccc(Cl)cc1N1CCN(C(=O)c2cc3c(=O)n(C)c4ccccc4c3n2C)CC1	-22	98*	10	-2	7	86*	67*
O=C(Oc1ccc(NC2=C(Cl)C(=O)c3ccccc3C2=O)cc1)c1ccc([N+](=O)[O-])cc1	/	/	/	/	4	/	/
Cc1ccc(-c2csc3ncnc(NCCN4CCOCC4)c23)cc1	-73	54*	-8	-3	-13	32	/
COc1ccc(S(=O)(=O)N(C)C[C@H]2Oc3c(NC(=O)Nc4ccc(C(F)(F)F)cc4)cccc3C(=O)N([C@H](C)CO)C[C@@H]2C)cc1	19	52*	6	13	14	22	/
CC(CN1CCCCC1)OC(=O)C(C)(c1ccccc1)c1ccccc1 (centres undefined)	-7	17	-21	-2	13	/	/
Cc1ccc(SC(c2ccccc2)C(Cn2cncn2)C(=O)c2ccccc2)cc1 (centres undefined)	-16	60*	0	-12	-2	23	/
COc1ccc(-c2cc(=O)oc3cc4occ(C)c4cc23)cc1	1	20	-10	3	-3	/	/
CC(=O)NC1C(=O)N(CCc2ccccc2)c2ccc(Br)cc21 (centres undefined)	/	/	/	/	-16	/	/
COc1ccc(F)cc1C(=O)C1CCCN(Cc2cn(C)c3ccccc23)C1 (centres undefined)	4	26	5	-1	35	/	/
COc1ccc(OCC(=O)NCCNC(=O)c2cccnc2)cc1	12	-22	19	-4	5	/	/
CC(=O)Nc1ccc(S(=O)(=O)Nc2ccc3c(c2)n(C)c(=O)n3C)c(C)c1	18	-16	6	1	-13	/	/
Cc1ccc(NC(=O)CCCC2CCCCC2)c(O)c1	14	-59	-15	-13	-27	/	/
N#C/C(=C/c1cn(CC(=O)O)c2ccccc12)C(=O)Nc1ccccc1	-19	51*	-26	3	-5	-16	/
O=C(CNS(=O)(=O)c1ccccc1)N1CCc2ccccc2C1	-21	-11	-29	-4	11	/	/
COc1ccc(NC(=O)CCOc2ccccc2C)cc1S(=O)(=O)N1CCCCC1	-34	-14	16	5	14	/	/
Cc1cc(C(=O)CCl)c(C)n1CCc1ccccc1	12	74*	33	12	-5	43*	71*

Bioassay records as filed in PubChem BioAssay.
